From PubChem BioAssay (NCI)
The panel holds about 79,000 compounds, 15% with a hit somewhere; the sample as a whole holds those more often. The source made the active and inactive calls. Cut-off read from the data, not from the text of the source: active = growth inhibition above about 70%; inactive = the rest.

Experiments:
[1] = NCI Yeast Anticancer Drug Screen. Data for the rad52 strain (AID 147);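 note: 0% = growth of vehicle-treated control cultures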; conditions: S. cerevisiae rad52 mutant growth inhibition, stronger effect = higher value
Procedure, shortened: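 Genetically altered yeast (DNA damage repair defect) treated with compound; inhibition calculated relative to vehicle.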

[2] = NCI Yeast Anticancer Drug Screen. Data for the wt1 strain (AID 149);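 note: 0% = growth of vehicle-treated wt1 cultures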; conditions: S. cerevisiae wt1 strain (SPY 50644) growth inhibition, stronger effect = higher value
Procedure, shortened: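 Compounds are added to wt1 yeast cultures. Growth is then measured. Inhibition is expressed relative to vehicle-treated controls.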

[3] = NCI Yeast Anticancer Drug Screen. Data for the rad50EPP+ strain (AID 151);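 note: 0% = growth of vehicle-treated control cultures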; conditions: S. cerevisiae rad50 mutant strain, stronger effect = higher value
Procedure, shortened: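 Strain rad50EPP+; compound exposure; % growth inhibition vs vehicle.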

[4] = NCI Yeast Anticancer Drug Screen. Data for the mgt1 strain (AID 153); conditions: S. cerevisiae mgt1 mutant growth inhibition, stronger effect = higher value
Procedure, shortened: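 Read-out: yeast growth inhibition vs vehicle control. Strain mgt1, drawn from a panel altered in DNA damage repair or cell cycle control.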

[5] = NCI Yeast Anticancer Drug Screen. Data for the rad50 strain (AID 155);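 note: 0% = growth of vehicle-only cultures of the same strain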; conditions: S. cerevisiae rad50 strain growth inhibition, stronger effect = higher value
Procedure, shortened: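 Inhibition values express reduced yeast growth in compound-treated cultures relative to vehicle-treated controls.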

[6] = NCI Yeast Anticancer Drug Screen. Data for the mec2-1 strain (AID 157); conditions: S. cerevisiae mec2-1 strain, stronger effect = higher value
Procedure, shortened: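 Cells of the genetically defined mec2-1 yeast strain are incubated with test compound. Inhibition of growth is calculated against vehicle-treated controls.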

[7] = NCI Yeast Anticancer Drug Screen. Data for the rad14 strain (AID 159);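 note: 0% = growth of vehicle-treated control cultures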; conditions: S. cerevisiae rad14 strain growth inhibition, stronger effect = higher value
Procedure, shortened: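 A mutant yeast strain defective in DNA damage repair is treated with compound; inhibition of its growth is scored against untreated, vehicle-exposed cultures.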

[8] = NCI Yeast Anticancer Drug Screen. Data for the sgs1 mgt1 strain (AID 161);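 note: 0% = growth of cultures given vehicle only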; conditions: S. cerevisiae sgs1 mgt1 strain, at 50.0 µM, stronger effect = higher value
Procedure, shortened: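 Inhibition of yeast growth, normalised to vehicle-treated controls, is reported for a strain bearing genetic alterations in DNA damage repair.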

[9] = NCI Yeast Anticancer Drug Screen. Data for the CLN2oe strain (AID 163);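 note: 0% = growth of vehicle-only control cultures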; conditions: S. cerevisiae CLN2oe strain, stronger effect = higher value
Procedure, shortened: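 Strain altered in cell-cycle control, incubated with compound; growth compared to solvent-treated controls.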

[10] = NCI Yeast Anticancer Drug Screen. Data for the cln2 rad14 strain (AID 165);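 note: 0% = growth equal to vehicle treated cultures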; conditions: S. cerevisiae cln2 rad14 strain, at 50.0 µM, stronger effect = higher value
Procedure, shortened: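 The screen exposed genetically defined yeast (cln2 rad14) to test compounds and scored growth inhibition relative to vehicle-treated controls.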

[11] = NCI Yeast Anticancer Drug Screen. Data for the bub3 strain (AID 167); conditions: S. cerevisiae bub3 mutant strain, stronger effect = higher value
Procedure, shortened: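 Steps: expose the mutant yeast strain to compound; grow alongside vehicle-treated cultures; measure growth; express inhibition against the vehicle cultures.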

[12] = NCI Yeast Anticancer Drug Screen. Data for the wt2 strain (AID 169);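 note: 0% = growth of vehicle-treated yeast cultures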; conditions: S. cerevisiae wt2 strain growth inhibition, stronger effect = higher value
Procedure, shortened: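 Steps: yeast strain treated with compound; growth recorded; inhibition calculated relative to cultures given vehicle alone.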

[13] = NCI Yeast Anticancer Drug Screen. Data for the sgs1 strain (AID 173);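 note: 0% = growth of vehicle-only control cultures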; conditions: S. cerevisiae sgs1 mutant, stronger effect = higher value
Procedure, shortened: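 Inhibition of yeast growth served as the measure. The mutant strain was treated with each compound, and growth was normalised to cultures receiving vehicle alone.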

[14] = NCI Yeast Anticancer Drug Screen. Data for the mlh1 rad18 strain (AID 175); conditions: S. cerevisiae mlh1 rad18 strain growth inhibition; at 50.0 µM; stronger effect = higher value
Procedure, shortened: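 Compound-treated yeast growth, normalised to vehicle controls. Strain bears defined DNA repair mutations.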

[15] = NCI Yeast Anticancer Drug Screen. Data for the rad18 strain (AID 177); conditions: S. cerevisiae rad18 mutant growth inhibition, stronger effect = higher value
Procedure, shortened: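 Inhibition values reflect reduced yeast growth compared with vehicle-treated controls, using a strain engineered with a DNA damage repair defect.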

Measured: growth inhibition

CN(N=O)C(=O)N[C@@H](C=O)[C@@H](O)[C@H](O)[C@H](O)CO
inactive: [1]; at 1.2 µM 0% | [1]; at 3.7 µM 1% | [1]; at 11.0 µM 5% | [1]; at 33.0 µM 2% | [1]; at 100.0 µM 3% | [2]; at 1.2 µM 0% | [2]; at 3.7 µM -1% | [2]; at 11.0 µM 0% | [2]; at 33.0 µM -1% | [2]; at 100.0 µM 20% | [3]; at 1.2 µM 0% | [3]; at 3.7 µM 0% | [3]; at 11.0 µM 0% | [3]; at 33.0 µM -7% | [3]; at 100.0 µM 3% | [4]; at 1.2 µM -1% | [4]; at 3.7 µM -1% | [4]; at 11.0 µM -18% | [4]; at 33.0 µM 0% | [4]; at 100.0 µM -1% | [5]; at 1.2 µM -1% | [5]; at 3.7 µM -1% | [5]; at 11.0 µM 4% | [5]; at 33.0 µM -1% | [5]; at 50.0 µM 3.9% | [5]; at 100.0 µM -2% | [6]; at 1.2 µM -3% | [6]; at 3.7 µM -7% | [6]; at 11.0 µM -6% | [6]; at 33.0 µM 2% | [6]; at 50.0 µM -7.8% | [6]; at 100.0 µM -7% | [7]; at 1.2 µM -1% | [7]; at 3.7 µM -3% | [7]; at 11.0 µM -2% | [7]; at 33.0 µM -2% | [7]; at 100.0 µM -4% | [8] 17.6% | [9]; at 1.2 µM -10% | [9]; at 3.7 µM -3% | [9]; at 11.0 µM -6% | [9]; at 33.0 µM -9% | [9]; at 100.0 µM -6% | [10] -1.1% | [11]; at 1.2 µM 1% | [11]; at 3.7 µM 0% | [11]; at 11.0 µM 0% | [11]; at 33.0 µM -4% | [11]; at 50.0 µM 7.3% | [11]; at 100.0 µM -1% | [12]; at 1.2 µM -3% | [12]; at 3.7 µM 0% | [12]; at 11.0 µM -2% | [12]; at 33.0 µM -1% | [12]; at 100.0 µM -1% | [13]; at 1.2 µM 0% | [13]; at 3.7 µM 0% | [13]; at 11.0 µM 2% | [13]; at 33.0 µM 2% | [13]; at 100.0 µM 1% | [14] 4.1% | [15]; at 1.2 µM 0% | [15]; at 3.7 µM 0% | [15]; at 11.0 µM 0% | [15]; at 33.0 µM 2% | [15]; at 100.0 µM 19%

CC(=O)O[C@H]1C(=O)[C@@]2(C)[C@H]([C@H](OC(=O)c3ccccc3)[C@]3(O)C[C@H](OC(=O)[C@H](O)[C@@H](NC(=O)c4ccccc4)c4ccccc4)C(C)=C1C3(C)C)[C@]1(OC(C)=O)CO[C@@H]1C[C@@H]2O
inactive: [1]; at 1.2 µM 0% | [1]; at 3.7 µM 0% | [1]; at 11.0 µM 1% | [1]; at 33.0 µM 1% | [1]; at 100.0 µM 0% | [2]; at 1.2 µM -1% | [2]; at 3.7 µM -2% | [2]; at 11.0 µM -2% | [2]; at 33.0 µM -3% | [2]; at 100.0 µM -18% | [3]; at 1.2 µM -4% | [3]; at 3.7 µM -2% | [3]; at 11.0 µM -2% | [3]; at 33.0 µM 3% | [3]; at 100.0 µM 0% | [4]; at 1.2 µM -2% | [4]; at 3.7 µM -2% | [4]; at 11.0 µM -3% | [4]; at 33.0 µM -3% | [4]; at 100.0 µM -7% | [5]; at 1.2 µM -1% | [5]; at 3.7 µM -2% | [5]; at 11.0 µM 0% | [5]; at 33.0 µM -1% | [5]; at 50.0 µM 23.4% | [5]; at 100.0 µM -6% | [6]; at 1.2 µM -5% | [6]; at 3.7 µM -2% | [6]; at 11.0 µM 2% | [6]; at 33.0 µM -4% | [6]; at 50.0 µM 18.3% | [6]; at 100.0 µM -10% | [7]; at 1.2 µM -1% | [7]; at 3.7 µM -2% | [7]; at 11.0 µM 1% | [7]; at 33.0 µM -2% | [7]; at 100.0 µM -5% | [8] -9% | [9]; at 1.2 µM -4% | [9]; at 3.7 µM -4% | [9]; at 11.0 µM -5% | [9]; at 33.0 µM -7% | [9]; at 100.0 µM -13% | [10] 24.1% | [11]; at 1.2 µM -5% | [11]; at 3.7 µM -5% | [11]; at 11.0 µM 2% | [11]; at 33.0 µM -13% | [11]; at 50.0 µM -4.15% | [11]; at 100.0 µM -3% | [12]; at 1.2 µM -2% | [12]; at 3.7 µM -2% | [12]; at 11.0 µM -4% | [12]; at 33.0 µM -4% | [12]; at 100.0 µM -5% | [13]; at 1.2 µM -3% | [13]; at 3.7 µM -3% | [13]; at 11.0 µM -1% | [13]; at 33.0 µM -3% | [13]; at 100.0 µM -4% | [15]; at 1.2 µM -5% | [15]; at 3.7 µM -1% | [15]; at 11.0 µM 1% | [15]; at 33.0 µM 2% | [15]; at 100.0 µM 0%

O=NN(CCCl)C(=O)NC1CCCCC1
inactive: [1]; at 1.2 µM 6% | [1]; at 3.7 µM 11% | [1]; at 11.0 µM 33% | [1]; at 33.0 µM 44% | [1]; at 100.0 µM 50% | [2]; at 1.2 µM -2% | [2]; at 3.7 µM -1% | [2]; at 11.0 µM 1% | [2]; at 33.0 µM 5% | [2]; at 100.0 µM -5% | [3]; at 1.2 µM 16% | [3]; at 3.7 µM 24% | [3]; at 11.0 µM 45% | [3]; at 33.0 µM 61% | [3]; at 100.0 µM 49% | [4]; at 1.2 µM -3% | [4]; at 3.7 µM -2% | [4]; at 11.0 µM 1% | [4]; at 33.0 µM 2% | [4]; at 100.0 µM 10% | [5]; at 1.2 µM 5% | [5]; at 3.7 µM 12% | [5]; at 11.0 µM 39% | [5]; at 33.0 µM 55% | [5]; at 100.0 µM 52% | [6]; at 1.2 µM -1% | [6]; at 3.7 µM 4% | [6]; at 11.0 µM 10% | [6]; at 33.0 µM 13% | [6]; at 100.0 µM 13% | [7]; at 1.2 µM 1% | [7]; at 3.7 µM 7% | [7]; at 11.0 µM 13% | [7]; at 33.0 µM 15% | [7]; at 100.0 µM 14% | [9]; at 1.2 µM -3% | [9]; at 3.7 µM -2% | [9]; at 11.0 µM -3% | [9]; at 33.0 µM -5% | [9]; at 100.0 µM 18% | [11]; at 1.2 µM -4% | [11]; at 3.7 µM -3% | [11]; at 11.0 µM 3% | [11]; at 33.0 µM 14% | [11]; at 100.0 µM 12% | [12]; at 1.2 µM -3% | [12]; at 3.7 µM -2% | [12]; at 11.0 µM 2% | [12]; at 33.0 µM 11% | [12]; at 100.0 µM 49% | [13]; at 1.2 µM 4% | [13]; at 3.7 µM 7% | [13]; at 11.0 µM 22% | [13]; at 33.0 µM 34% | [13]; at 100.0 µM 43% | [15]; at 1.2 µM 29% | [15]; at 3.7 µM 46% | [15]; at 100.0 µM 53%
active: [15]; at 11.0 µM 84% | [15]; at 33.0 µM 92%
